Results filed as inconclusive are left out. Active and inactive are the calls of the source. The calls were made as follows, unless noted: active = hit-call score of the fitted dose curve at least 0.9, where 1 is the maximum; inactive = score below 0.9.
How the values were obtained:
[1] = CCTE_Shafer_MEA_dev_firing_rate_mean: CCTE's Neural Network Formation Assay for Mean Firing Rate, Shafer Lab (AID 2284031)
Outline: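 Extracellular spike frequency, AUC over DIV 5–12 recordings, in rat cortical neuron MEA cultures dosed from plating; loss direction vs DMSO.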

[2] = CCTE_Shafer_MEA_dev_per_burst_spike_percent: CCTE's Neural Network Formation Assay for Percent of Spikes in a Burst, Shafer Lab (AID 2284032)
Outline: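 Value is trapezoidal AUC over recordings on days 5, 7, 9 and 12 of the well-mean fraction of spikes falling in single-electrode bursts; rat cortical cultures exposed continuously from plating, treatment renewed DIV 5 and 9, fitted downward against DMSO.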

[3] = CCTE_Shafer_MEA_dev_active_electrodes_number: CCTE's Neural Network Formation Assay for Number of Active Electrodes, Shafer Lab (AID 2284040; active = hit-call score of the fitted dose curve at least 0.9, where 1 is the maximum)
Outline: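 Developing rat cortical networks on MEAs, exposed DIV 0–12. Value is the AUC of active-electrode counts (≥5 spikes/min) from days 5, 7, 9, 12, relative to DMSO.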

[4] = CCTE_Shafer_MEA_dev_burst_rate: CCTE's Neural Network Formation Assay for Burst Rate, Shafer Lab (AID 2284042)
Outline: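 Primary rat cortical neurons on PEI-coated 48-well MEA plates (laminin added with cells at plating) (16 electrodes/well), exposed from plating to day 12, dosing renewed at DIV 5 and 9. Burst rate averaged over active electrodes, recorded DIV 5, 7, 9, 12, summarized as AUC; loss versus DMSO.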

[5] = CCTE_Shafer_MEA_dev_bursting_electrodes_number: CCTE's Neural Network Formation Assay for Number of Bursting Electrodes, Shafer Lab (AID 2284043; active = hit-call score of the fitted dose curve at least 0.9, where 1 is the maximum)
Outline: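 Counted: electrodes with burst rate ≥1 per 2 min in each well. Cells: primary rat cortex, 1.5 x 10^5/well, on 16-electrode MEA wells. Exposure: DIV 0–12, compound renewed DIV 5 and 9. Recording days 5, 7, 9, 12; AUC vs DMSO baseline.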

[6] = CCTE_Shafer_MEA_dev_per_burst_interspike_interval: CCTE's Neural Network Formation Assay for Burst Interspike Interval, Shafer Lab (AID 2284044)
Outline: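 Developmental network-formation MEA in primary rat cortical cultures with exposure spanning days 0–12. Within-burst ISI is averaged per well and integrated across recording days by area under the curve, with DMSO as negative control baseline.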

[7] = CCTE_Shafer_MEA_dev_burst_duration_mean: CCTE's Neural Network Formation Assay for Mean Burst Duration, Shafer Lab (AID 2284045)
Outline: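 Network-formation assay in primary rat cortical neurons; treatment spans twelve days of development. Mean burst duration per well is integrated by trapezoidal AUC and fitted in the loss-of-signal direction against DMSO baseline.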

[8] = CCTE_Shafer_MEA_dev_interburst_interval_mean: CCTE's Neural Network Formation Assay for Mean Interburst Interval, Shafer Lab (AID 2284046);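 also: well-mean interburst interval of bursting electrodes as AUC over four recording days; curve fitted for decrease in interburst interval relative to DMSO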
Outline: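 Recordings on days 5, 7, 9 and 12 give well-mean interburst interval across actively bursting electrodes, summarized as area under the curve. Cultures: rat cortical neurons, continuous exposure from day 0, compound renewed at feeds; decrease analyzed versus DMSO.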

[9] = CCTE_Shafer_MEA_dev_inter_network_spike_interval_mean: CCTE's Neural Network Formation Assay for Mean Inter-network Spike Interval, Shafer Lab (AID 2284047)
Outline: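 Primary rat cortical neurons on 16-electrode MEA wells, exposed from plating day 0 through DIV 12, compound renewed at DIV 5 and 9 media changes. Mean interval between network-spike peaks recorded DIV 5, 7, 9, 12; collapsed as trapezoidal AUC, fitted downward versus DMSO.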

[10] = CCTE_Shafer_MEA_dev_network_spike_number: CCTE's Neural Network Formation Assay for Number of Network Spikes, Shafer Lab (AID 2284048);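 also: synchronized bursts across electrodes counted on days 5 7 9 12 and integrated as AUC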
Outline: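 Extracellular recordings from 16-electrode wells track network formation in rat cortical cultures under continuous treatment from plating. The endpoint is network spike number, expressed as AUC across DIV 5–12 relative to DMSO vehicle.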

[11] = CCTE_Shafer_MEA_dev_network_spike_peak: CCTE's Neural Network Formation Assay for Mean Number of Electrodes in Network Spike, Shafer Lab (AID 2284049)
Outline: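 Continuous 12-day exposure of rat cortical cultures, starting at plating, on MEA plates. Endpoint: electrodes participating in network-spike peaks, AUC across DIV 5–12, DMSO as negative control.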

[12] = CCTE_Shafer_MEA_dev_spike_duration_mean: CCTE's Neural Network Formation Assay for Mean Spike Duration, Shafer Lab (AID 2284051);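 also: mean network spike duration pooled as area under curve over DIV 5 to 12 recordings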
Outline: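 Primary rat cortical neurons on 16-electrode MEA wells (PEI-coated, laminin in plating drop), exposed from plating through DIV 12 with compound renewed at DIV 5 and 9. Mean network-spike duration recorded DIV 5, 7, 9, 12; trapezoidal AUC across days, DMSO baseline.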

[13] = CCTE_Shafer_MEA_dev_network_spike_duration_std: CCTE's Neural Network Formation Assay for Standard Deviation of Network Spike Duration, Shafer Lab (AID 2284052);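 also: area under curve of spike duration SD across recording days 5 to 12; hits are decreases in network spike duration SD versus DMSO vehicle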
Outline: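 Primary rat cortical neurons on PEI-coated 16-electrode MEA wells, exposed from plating day 0 through day 12 with compound renewed at DIV 5 and 9. Network spike duration SD recorded on days 5, 7, 9, 12, collapsed as trapezoidal AUC; loss-of-signal fit versus DMSO.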

[14] = CCTE_Shafer_MEA_dev_per_network_spike_spike_number_mean: CCTE's Neural Network Formation Assay for Mean Number of Spikes in a Network Spike, Shafer Lab (AID 2284053)
Outline: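 Primary rat cortical neurons on 48-well, 16-electrode MEA plates were exposed from plating to DIV 12, with dosing renewed on DIV 5 and 9. Spikes per network spike (0.05 s peak window) were recorded on DIV 5, 7, 9 and 12 and collapsed as trapezoidal AUC versus DMSO.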

[15] = CCTE_Shafer_MEA_dev_per_network_spike_spike_percent: CCTE's Neural Network Formation Assay for Percent of Spikes in a Network Spike, Shafer Lab (AID 2284054)
Outline: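 Developing networks of rat cortical neurons are dosed at day 0 and recorded extracellularly four times up to day 12. The endpoint is the area under the curve of percent spikes in network spikes, fitted in the negative direction relative to DMSO.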

[16] = CCTE_Shafer_MEA_dev_LDH: CCTE's Lactate Dehydrogenase Assay for Cytotoxicity in the Neural Network Formation Assay, Shafer Lab (AID 2284068; active = hit-call score of the fitted dose curve at least 0.9, where 1 is the maximum;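 also: exposure for twelve days from plating with re-dosing on DIV 5 and 9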)
Outline: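 Primary rat cortical neurons were plated on PEI/laminin MEA plates and exposed from day 0 for twelve days, with compound renewed at DIV 5 and 9. Cytotoxicity was determined by spectrophotometric LDH assay relative to DMSO.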

[17] = CCTE_Shafer_MEA_dev_correlation_coefficient_mean: CCTE's Neural Network Formation Assay for Mean Correlation Coefficient, Shafer Lab (AID 2284093)
Outline: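 Spontaneous activity recorded on days 5, 7, 9 and 12 post-plating; pairwise spike correlations are averaged across active electrodes and collapsed to an area-under-curve. Rat cortical cultures are dosed from plating through 12 days, with compound renewed at media changes.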

[18] = UKN2_HCS_IMR90_neural_migration: University of Konstanz (UKN) Leist Lab Neural Crest Cell Migration Assay in human induced IMR90 Pluripotent Stem Cells (UKN2) (AID 2284204); conditions: actives raise or lower the signal
Outline: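 Using a 96-well stopper format with PLO/laminin/fibronectin coating, neural crest cells from iPSC migrate in cytokine-supplemented N2-S medium; after 24 h, chemicals are applied for a further 24 h, then cells are imaged after dye staining.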

[19] = IUF_NPC1b_proliferation_BrdU_72hr: Leibniz Research Institute for Environmental Medicine (IUF) 72-hour Neural Progenitor Cell Bromodeoxyuridine (BrdU) Proliferation Assay (NPC1b) (AID 2284207)
Outline: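 Neural progenitor spheres of human fetal origin are treated for three days; BrdU added for the last 16 h is quantified by luminescence ELISA, with DMSO as baseline and EGF/FGF omission as positive control.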

[20] = IUF_NPC1a_proliferation_area_72hr: Leibniz Research Institute for Environmental Medicine (IUF) 72-hour Neural Progenitor Cell Proliferation Area Assay (NPC1a) (AID 2284208)
Outline: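 Proliferation is scored as sphere area gain in primary human fetal neural progenitors treated for 72 h in EGF/FGF-containing medium. Viability, LDH and BrdU readouts come from the same wells.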

[21] = IUF_NPC1_viability_72hr: Viability Assessment at 72 hours in the Leibniz Research Institute for Environmental Medicine (IUF) Neural Progenitor Cell Proliferation Assay (NPC1) (AID 2284209)
Outline: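 Three-day continuous exposure of human neural progenitor spheres under EGF/FGF-driven proliferation; cell viability scored by alamar blue signal versus DMSO.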

[22] = CCTE_Mundy_HCI_Cortical_Synap_Neur_Matur_NeuriteSpotCountPerNeuriteLength: CCTE's Synaptogenesis and Neurite Maturation Assay in rat cortical cells for Neurite Spot Count per Neurite Length, Mundy Lab (AID 2284210)
Outline: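 Neurite-associated synapse density (synaptophysin puncta per unit neurite length) is measured by fluorescence high-content imaging in rat cortical cultures treated from DIV 7 and fixed at DIV 12, with DMSO as negative control.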

[23] = CCTE_Mundy_HCI_Cortical_Synap_Neur_Matur_BPCount: CCTE's Synaptogenesis and Neurite Maturation Assay in rat cortical cells for Branch Point Count, Mundy Lab (AID 2284211)
Outline: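 In this multiplexed morphology assay, cortical cells from rat receive chemicals at DIV 7 and are fixed at DIV 12, then immunostained and imaged; branch points are counted, with DMSO as baseline.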

[24] = CCTE_Mundy_HCI_Cortical_NOG_NeuriteCount: CCTE's Neurite Outgrowth Assay in rat cortical cells for Neurite Count, Mundy Lab (AID 2284212);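 also: cells fixed about two days after chemical exposure began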
Outline: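 Rat cortical primary cells; compound added 2 h post-plating, 1/10 dilution of working solution. Anti-betaIII-tubulin/AF488 ICC; ArrayScan neurite count vs DMSO.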

Measured: AC50

C[C@@H]1CC[C@@H](C(C)(C)O)[C@H](O)C1
active: [19] 8.23 µM
inactive: all other assays above
